# Laboratory results as given in PubChem BioAssay (EPA / NIEHS).
# Several values for one entry are separate records, joined by “and”; a condition that tells them apart may be missing. Equal values may be shown once. Inconclusive results are not listed. Some compounds were tested as several samples or in several runs, with calls that do not always agree. Activity calls are given as the source filed them. How the source made its calls: active means hit-call score of the fitted dose curve at least 0.9, where 1 is the maximum; inconclusive means response in the unintended direction; inactive means score below 0.9.
# Columns and labels:
# [1] = target: guinea pig Bradykinin Receptor B2 (BK2), BDKRB2 (gene 100135486) (UniProt O70526); assay: NVS_GPCR_gBK2: NovaScreen (NVS) G Protein-Coupled Receptor Assay for guinea pig Bradykinin Receptor B2 (BK2) (AID 2283292)
# Sequence of guinea pig Bradykinin Receptor B2 (BK2), BDKRB2 (gene 100135486) (O70526 whole entry, looked up): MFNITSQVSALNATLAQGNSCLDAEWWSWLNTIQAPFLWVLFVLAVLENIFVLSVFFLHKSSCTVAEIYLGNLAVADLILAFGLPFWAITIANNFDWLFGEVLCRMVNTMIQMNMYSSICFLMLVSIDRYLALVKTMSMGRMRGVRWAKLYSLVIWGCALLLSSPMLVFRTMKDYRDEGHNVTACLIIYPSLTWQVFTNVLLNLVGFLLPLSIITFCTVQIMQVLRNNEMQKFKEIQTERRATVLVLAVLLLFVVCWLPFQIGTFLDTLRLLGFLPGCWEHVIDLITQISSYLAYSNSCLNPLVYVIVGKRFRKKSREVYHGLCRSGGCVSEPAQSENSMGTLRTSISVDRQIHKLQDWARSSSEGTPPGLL
# How it was run: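 Radioligand displacement on guinea pig ileum membranes for 1 h, read by filter-based scintillation counting; loss of signal relative to DMSO. Compounds were screened in duplicate at 25 uM, and those passing the threshold were retested in concentration-response up to 50 uM.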
# [2] = target: mouse Cholecystokinin, CCK2 Receptor (CCKB), Cckbr (gene 12426) (UniProt P56481); assay: NVS_GPCR_mCKKBCentral: NovaScreen (NVS) G Protein-Coupled Receptor Assay for mouse Cholecystokinin, CCK2 Receptor (CCKB) (AID 2283293)
# Sequence of mouse Cholecystokinin, CCK2 Receptor (CCKB), Cckbr (gene 12426) (P56481 whole entry, looked up): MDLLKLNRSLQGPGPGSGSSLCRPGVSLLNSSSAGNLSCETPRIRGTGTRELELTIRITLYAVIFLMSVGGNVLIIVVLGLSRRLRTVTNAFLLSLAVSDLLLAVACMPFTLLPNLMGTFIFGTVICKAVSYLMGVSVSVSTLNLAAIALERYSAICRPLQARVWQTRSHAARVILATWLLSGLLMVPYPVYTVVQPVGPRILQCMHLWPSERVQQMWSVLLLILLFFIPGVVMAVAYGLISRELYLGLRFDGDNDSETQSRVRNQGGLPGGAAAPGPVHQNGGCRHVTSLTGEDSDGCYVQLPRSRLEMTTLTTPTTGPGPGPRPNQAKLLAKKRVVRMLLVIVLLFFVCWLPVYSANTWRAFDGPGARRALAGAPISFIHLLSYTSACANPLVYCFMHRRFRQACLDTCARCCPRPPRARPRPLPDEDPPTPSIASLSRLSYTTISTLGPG
# Description: NVS_GPCR_mCKKBCentral is a biochemical, single-readout assay that uses extracted gene-proteins from Mouse forebrain membranes in a tissue-based cell-free assay. Measurements were taken 2 hours after chemical dosing in a 96-well plate.NVS_GPCR_mCKKBCentral is one of one assay component(s) measured or calculated from the NVS_GPCR_mCKKBCentral assay. It is designed to make measurements of radioligand binding, a form of binding reporter, as detected with scintillation counting signals by Filter-based radiodetection technology.Data from the assay component NVS_GPCR_mCKKBCentral was analyzed into 1 assay endpoint. This assay endpoint, NVS_GPCR_mCKKBCentral, was analyzed in the positive analysis fitting direction relative to DMSO as the negative control and baseline of activity. Using a type of binding reporter, loss-of-signal activity can be used to understand changes in the binding as they relate to the gene Cckbr. Furthermore, this assay endpoint can be referred to as a primary readout, because the performed assay has only produced 1 assay endpoint. To generalize the intended target to other relatable targets, this assay endpoint is annotated to the gpcr intended target family, where the subfamily is rhodopsin-like receptor.
# Binding assays used specific radioligands (tritiated, iodinated) with non-radioactive competitive displacement ligands in agonist or antagonist protocols (as indicated) and various reference compounds and inhibitors to titrate specific binding to receptors and transporters. Most enzyme assays (CYPs, kinases, phosphatases, proteases, HDACs) used recombinant protein and specific substrates (fluorescence mostly, some colorimetric and radioactive) and inhibitors, followed by a biochemical separation of substrate and product. All assays for the biochemical HTS were initially run in duplicate at a single concentration (10 uM for CYP450 assays and 25 uM for all others). Assay-chemical combinations meeting a pre-defined threshold (e.g., 30% inhibition and other criteria defined below) were then run in singleton concentration-response format with maximum concentration of 20 uM for CYPs and 50 uM for all others. Each assay was run with positive and negative controls, and concurrent controls on every plate. The follow-up (secondary) screen tested active chemical-pairs in concentration series, as well as a few additional assays not tested in the primary screen, some selected negative inactives, and several cases re-run in the concentration series for confirmatory purposes.
# [3] = target: human Opioid Receptor Mu (Opiate Mu), OPRM1 (gene 4988) (UniProt P35372); assay: NVS_GPCR_hOpiate_mu: NovaScreen (NVS) G Protein-Coupled Receptor Assay for human Opioid Receptor Mu (Opiate Mu) (AID 2283290);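 further: hits lower bound tracer signal versus DMSO meaning displacement of the ligand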
# Sequence of human Opioid Receptor Mu (Opiate Mu), OPRM1 (gene 4988) (P35372 whole entry, looked up): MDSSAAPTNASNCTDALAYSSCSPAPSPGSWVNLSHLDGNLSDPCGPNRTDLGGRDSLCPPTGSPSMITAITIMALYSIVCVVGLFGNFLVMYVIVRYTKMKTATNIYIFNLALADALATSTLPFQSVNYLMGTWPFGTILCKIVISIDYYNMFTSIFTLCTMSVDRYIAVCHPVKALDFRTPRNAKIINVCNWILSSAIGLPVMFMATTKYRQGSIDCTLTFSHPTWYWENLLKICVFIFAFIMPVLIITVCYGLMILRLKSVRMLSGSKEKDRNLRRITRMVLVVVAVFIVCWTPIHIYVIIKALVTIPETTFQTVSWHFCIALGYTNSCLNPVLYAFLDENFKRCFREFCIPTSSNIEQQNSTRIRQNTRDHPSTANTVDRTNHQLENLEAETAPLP
# How it was run: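 Primary screen in duplicate at 25 uM, with actives followed in concentration series. CHO-derived receptor membranes, cell-free; bound radioligand read by scintillation counting after filtration at 2.5 h, decrease scored against DMSO.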
# [4] = target: rat Adrenergic, Alpha 1, Non-selective Receptor (Adra1), Adra1a (gene 29412) (UniProt P43140); assay: NVS_GPCR_rAdra1_NonSelective: NovaScreen (NVS) G Protein-Coupled Receptor Assay for rat Adrenergic, Alpha 1, Non-selective Receptor (Adra1) (AID 2283289)
# Sequence of rat Adrenergic, Alpha 1, Non-selective Receptor (Adra1), Adra1a (gene 29412) (P43140 whole entry, looked up): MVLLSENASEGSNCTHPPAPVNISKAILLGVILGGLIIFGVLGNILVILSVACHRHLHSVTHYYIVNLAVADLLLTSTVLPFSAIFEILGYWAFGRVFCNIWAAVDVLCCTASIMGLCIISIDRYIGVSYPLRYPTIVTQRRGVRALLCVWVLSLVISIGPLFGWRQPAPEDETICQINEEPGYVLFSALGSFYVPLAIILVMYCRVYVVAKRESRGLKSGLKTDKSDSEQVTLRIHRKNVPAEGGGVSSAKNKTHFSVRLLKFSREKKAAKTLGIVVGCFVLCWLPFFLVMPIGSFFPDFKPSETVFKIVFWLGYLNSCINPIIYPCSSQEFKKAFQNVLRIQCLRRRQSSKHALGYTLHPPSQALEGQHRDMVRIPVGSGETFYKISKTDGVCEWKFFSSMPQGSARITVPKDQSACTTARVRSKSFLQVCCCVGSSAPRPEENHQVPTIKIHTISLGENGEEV
# How it was run: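 Rat forebrain membranes; radioligand displacement read by filter-based scintillation counting 1 h after dosing. Primary screen in duplicate at 25 uM; hits (e.g. ≥30% inhibition) rerun as concentration–response to 50 uM max. Fitted versus DMSO.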
# [5] = target: guinea pig Serotonin, 5-Hydroxytryptamine Receptor 4 (5HT4), HTR4 (gene 100135548) (UniProt O70528); assay: NVS_GPCR_g5HT4: NovaScreen (NVS) G Protein-Coupled Receptor Assay for guinea pig Serotonin, 5-Hydroxytryptamine Receptor 4 (5HT4) (AID 2283294)
# Sequence of guinea pig Serotonin, 5-Hydroxytryptamine Receptor 4 (5HT4), HTR4 (gene 100135548) (O70528 whole entry, looked up): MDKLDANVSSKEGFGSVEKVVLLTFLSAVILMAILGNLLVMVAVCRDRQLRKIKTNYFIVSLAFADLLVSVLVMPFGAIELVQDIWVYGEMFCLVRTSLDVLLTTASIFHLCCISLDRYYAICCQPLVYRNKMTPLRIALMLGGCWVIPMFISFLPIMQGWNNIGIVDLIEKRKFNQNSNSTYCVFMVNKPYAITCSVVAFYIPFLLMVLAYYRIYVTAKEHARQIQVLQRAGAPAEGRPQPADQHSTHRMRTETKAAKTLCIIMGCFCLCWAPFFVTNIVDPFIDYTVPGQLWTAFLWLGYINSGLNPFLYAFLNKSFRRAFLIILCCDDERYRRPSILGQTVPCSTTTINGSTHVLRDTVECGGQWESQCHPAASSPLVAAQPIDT
# How it was run: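 Guinea pig striatal membranes; radioligand competitive displacement, filtration and scintillation counting after 1 h. Primary screen in duplicate at 25 uM; actives then tested in concentration series; loss of binding signal fitted relative to DMSO.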
# [6] = target: rat Adrenergic, Alpha 1A Receptor (Adra1A), Adra1a (gene 29412) (UniProt P43140); assay: NVS_GPCR_rAdra1A: NovaScreen (NVS) G Protein-Coupled Receptor Assay for rat Adrenergic, Alpha 1A Receptor (Adra1A) (AID 2283296)
# Sequence of rat Adrenergic, Alpha 1A Receptor (Adra1A), Adra1a (gene 29412) (P43140 whole entry, looked up): as the sequence (P43140 whole entry, looked up) above
# How it was run: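 Rat cortical membranes pretreated with chlorethyl clonidine; competitive radioligand displacement, 1 h. Filter-based scintillation counting. Primary screen in duplicate at 25 uM, actives followed in concentration series.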
# [7] = target: rat Adrenergic Receptor, Beta (Adrb), Non-selective Binding, Adrb1 (gene 24925) (UniProt P18090); assay: NVS_GPCR_rAdrb_NonSelective: NovaScreen (NVS) G Protein-Coupled Receptor Assay for rat Adrenergic Receptor, Beta (Adrb), Non-selective Binding (AID 2283298)
# Sequence of rat Adrenergic Receptor, Beta (Adrb), Non-selective Binding, Adrb1 (gene 24925) (P18090 whole entry, looked up): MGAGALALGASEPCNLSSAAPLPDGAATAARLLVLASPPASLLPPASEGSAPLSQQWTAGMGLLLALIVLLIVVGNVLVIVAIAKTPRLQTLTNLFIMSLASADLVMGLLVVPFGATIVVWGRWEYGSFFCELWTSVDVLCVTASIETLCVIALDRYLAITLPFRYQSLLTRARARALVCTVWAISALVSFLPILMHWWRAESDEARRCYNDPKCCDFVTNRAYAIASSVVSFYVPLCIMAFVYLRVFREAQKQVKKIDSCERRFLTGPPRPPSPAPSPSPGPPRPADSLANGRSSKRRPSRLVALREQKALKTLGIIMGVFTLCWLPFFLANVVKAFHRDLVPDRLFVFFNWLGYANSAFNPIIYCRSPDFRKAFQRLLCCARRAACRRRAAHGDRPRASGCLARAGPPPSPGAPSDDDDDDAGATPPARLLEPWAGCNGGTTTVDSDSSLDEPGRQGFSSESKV
# How it was run: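 Non-selective beta-adrenergic radioligand binding in rat cortical membranes, 1 h incubation, filter-based scintillation read-out. Primary screen 25 uM in duplicate; hits retested in concentration-response up to 50 uM, DMSO baseline.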
# [8] = tested on: guinea pig Atrionatriuretic Peptide Receptor A (ANPA), gene 100135578; assay: NVS_GPCR_gANPA: NovaScreen (NVS) G Protein-Coupled Receptor Assay for guinea pig Atrionatriuretic Peptide Receptor A (ANPA) (AID 2283291)
# How it was run: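 Radioligand binding to guinea pig cerebellar membranes was measured after 1 h by filter-based scintillation counting. Chemicals were tested in duplicate at 25 uM, with hits run in concentration-response to a maximum of 50 uM. Binding loss was fitted against DMSO.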
# [9] = tested on: rat Adrenergic, Alpha 1B Receptor (Adra1B), gene 24173; assay: NVS_GPCR_rAdra1B: NovaScreen (NVS) G Protein-Coupled Receptor Assay for rat Adrenergic, Alpha 1B Receptor (Adra1B) (AID 2283297)
# Description: (§1) NVS_GPCR_rAdra1B is a biochemical, single-readout assay that uses extracted gene-proteins from Rat liver membranes in a tissue-based cell-free assay. Measurements were taken 1 hour after chemical dosing in a 48-well plate.NVS_GPCR_rAdra1B is one of one assay component(s) measured or calculated from the NVS_GPCR_rAdra1B assay. It is designed to make measurements of radioligand binding, a form of binding reporter, as detected with scintillation counting signals by Filter-based radiodetection technology.Data from the assay component NVS_GPCR_rAdra1B was analyzed into 1 assay endpoint. This assay endpoint, NVS_GPCR_rAdra1B, was analyzed in the positive analysis fitting direction relative to DMSO as the negative control and baseline of activity. Using a type of binding reporter, loss-of-signal activity can be used to understand changes in the binding as they relate to the gene Adra1b. Furthermore, this assay endpoint can be referred to as a primary readout, because the performed assay has only produced 1 assay endpoint. To generalize the intended target to other relatable targets, this assay endpoint is annotated to the gpcr intended target family, where the subfamily is rhodopsin-like receptor. […]
# [10] = target: rat Serotonin, 5-Hydroxytryptamine Receptor (5HT), Non-Selective Binding, Htr1a (gene 24473) (UniProt P19327); assay: NVS_GPCR_r5HT_NonSelective: NovaScreen (NVS) G Protein-Coupled Receptor Assay for rat Serotonin, 5-Hydroxytryptamine Receptor (5HT), Non-Selective Binding (AID 2283295)
# Sequence of rat Serotonin, 5-Hydroxytryptamine Receptor (5HT), Non-Selective Binding, Htr1a (gene 24473) (P19327 whole entry, looked up): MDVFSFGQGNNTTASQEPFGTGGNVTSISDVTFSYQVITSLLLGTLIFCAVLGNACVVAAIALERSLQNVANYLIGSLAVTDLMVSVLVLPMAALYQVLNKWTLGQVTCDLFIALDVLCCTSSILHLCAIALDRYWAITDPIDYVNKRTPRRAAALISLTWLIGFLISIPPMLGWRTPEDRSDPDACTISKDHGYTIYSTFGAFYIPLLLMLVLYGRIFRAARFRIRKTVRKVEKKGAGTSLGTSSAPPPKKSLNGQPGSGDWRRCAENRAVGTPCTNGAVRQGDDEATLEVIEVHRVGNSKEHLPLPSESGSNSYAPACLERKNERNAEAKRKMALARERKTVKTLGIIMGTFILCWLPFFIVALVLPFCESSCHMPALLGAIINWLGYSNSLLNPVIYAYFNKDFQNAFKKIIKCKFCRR
# Description: as §1, with “NVS_GPCR_r5HT_NonSelective” for “NVS_GPCR_rAdra1B”, “cortical” for “liver”, “plate.NVS_GPCR_r5HT_NonSelective” for “plate.NVS_GPCR_rAdra1B”, “NVS_GPCR_r5HT_NonSelective,” for “NVS_GPCR_rAdra1B,”, “Htr1a.” for “Adra1b.”
smiles,measurement,setting,value
CCC(C)(C)C(=O)OC1=C(c2ccc(Cl)cc2Cl)C(=O)OC12CCCCC2,outcome,[1],inactive
same,outcome,[2],inactive
Oc1cc(Cl)ccc1Oc1ccc(Cl)cc1Cl,AC50,[3],19.9 µM (active) and 7.86 µM (active) and 15.6 µM (active)
same,outcome,[3],inactive
CC(C)(C)C(O)/C(=C\c1ccc(Cl)cc1Cl)n1cncn1 (centres undefined),outcome,[3],inactive
ClC1C(Cl)C(Cl)C(Cl)C(Cl)C1Cl (centres undefined),outcome,[4],inactive
O=C(Nc1ccccc1)Nc1cnns1,AC50,[5],6.99 µM (active)
same,outcome,[6],inactive
CCCN(CCOc1c(Cl)cc(Cl)cc1Cl)C(=O)n1ccnc1,AC50,[3],10.5 µM (active)
same,AC50,[2],6.71 µM (active)
N#Cc1c(Cl)c(Cl)c(Cl)c(C#N)c1Cl,outcome,[5],inactive
C#CCN1C(=O)COc2cc(F)c(N3C(=O)C4=C(CCCC4)C3=O)cc21,outcome,[1],inactive
same,outcome,[7],inactive
COC(=O)c1ccccc1S(=O)(=O)NC(=O)N(C)c1nc(C)nc(OC)n1,outcome,[1],inactive
CCc1ccc(C(=O)NN(C(=O)c2cc(C)cc(C)c2)C(C)(C)C)cc1,outcome,[2],inactive
O=S(=O)(O)C(F)(F)C(F)(F)C(F)(F)C(F)(F)C(F)(F)C(F)(F)C(F)(F)C(F)(F)F,outcome,[8],inactive
same,outcome,[9],inactive
CC(C)(C)C(O)C(Oc1ccc(Cl)cc1)n1cncn1 (centres undefined),outcome,[2],inactive
same,outcome,[9],inactive
CC(C)OC(=O)Nc1cccc(Cl)c1,outcome,[4],inactive
O=C1c2ccccc2C(=O)N1SC(Cl)(Cl)Cl,AC50,[3],6.04 µM (active)
Oc1ccc(Cl)cc1Cc1ccccc1,AC50,[3],16.5 µM (active) [middle of 6 runs]
same,outcome,[3],inactive
same,AC50,[2],19.8 µM (active) [middle of 4 runs]
same,AC50,[5],17.2 µM (active) [middle of 6 runs]
same,outcome,[7],inactive
CC[C@H](C)[C@H]1O[C@]2(C=C[C@@H]1C)C[C@@H]1C[C@@H](C/C=C(\C)[C@@H](O[C@H]3C[C@H](OC)[C@@H](O[C@H]4C[C@H](OC)[C@@H](O)[C@H](C)O4)[C@H](C)O3)[C@@H](C)/C=C/C=C3\CO[C@@H]4[C@H](O)C(C)=C[C@@H](C(=O)O1)[C@]34O)O2 (tested in a mixture with another compound),AC50,[3],9.27 µM (active)
same,AC50,[2],12.4 µM (active)
same,AC50,[10],16.4 µM (active)
